In experiment [1] the target is Peroxisome proliferator-activated receptor delta (Homo sapiens) (UniProt Q03181). Description: qHTS assay to identify small molecule agonists of the peroxisome proliferator-activated receptor delta (PPARd) signaling pathway (AID 743212; calls by dose curve; further: on the % scale 0 is the no-effect control and ±100 the full control effect). Put shortly:
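Quantitative high-throughput agonist screen in a HEK293H beta-lactamase reporter line under UAS control. Compounds in DMSO, at 37 C. Fluorescence read after 2 h with FRET substrate at room temperature.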
(qHTS replaces the single test concentration by a dilution series.)

Experiment [2] is described as follows: qHTS assay to identify small molecule antagonists of the peroxisome proliferator-activated receptor delta (PPARd) signaling pathway - cell viability counter screen (AID 743213). Further: nearly all actives have a fitted effect of over 50% in size. Further: potency means the concentration at half of the fitted maximal effect. Put shortly: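 Viability counter-screen, qHTS format: PPARd-bla HEK293H, L165041 300 nM final, 17 h compound exposure at 37 C, CellTiter-Glo luminescence after 30 min RT.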
The target of experiment [3] is Bile acid receptor (Homo sapiens) (UniProt Q96RI1). Description: qHTS assay to identify small molecule antagonists of the farnesoid-X-receptor (FXR) signaling pathway (AID 743217; active means well fitted inhibition curve with a large enough effect in the signal ratio in the repeat runs, not every such curve was filed as active; the % refers to the signal ratio; further: on the % scale 0 is the no-effect control and ±100 the full control effect). The gist of the method: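 FXR-UAS-bla HEK 293T cells (beta-lactamase reporter) given compound plus chenodeoxycholic acid (50 uM final), 16 h at 37C. LiveBLAzer B/G FRET substrate added for 2 h at room temperature; fluorescence read.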
Bile acid receptor (Homo sapiens), sequence (Q96RI1 whole entry, looked up): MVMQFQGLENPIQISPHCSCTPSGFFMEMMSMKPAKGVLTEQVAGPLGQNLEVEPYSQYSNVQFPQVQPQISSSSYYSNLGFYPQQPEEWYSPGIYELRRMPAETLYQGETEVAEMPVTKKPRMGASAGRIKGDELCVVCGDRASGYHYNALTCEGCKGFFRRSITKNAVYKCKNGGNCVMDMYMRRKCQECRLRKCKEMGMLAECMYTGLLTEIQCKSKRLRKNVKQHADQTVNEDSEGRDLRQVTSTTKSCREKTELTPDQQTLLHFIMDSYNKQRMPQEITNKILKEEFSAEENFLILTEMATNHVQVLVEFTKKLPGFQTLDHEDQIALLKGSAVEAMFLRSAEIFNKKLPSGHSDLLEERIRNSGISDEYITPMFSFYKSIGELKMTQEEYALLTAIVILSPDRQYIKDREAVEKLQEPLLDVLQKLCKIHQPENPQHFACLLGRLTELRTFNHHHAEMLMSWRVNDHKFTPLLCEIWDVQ

Experiment [4] in a line: qHTS assay to identify small molecule antagonists of the farnesoid-X-receptor (FXR) signaling pathway - cell viability counter screen (AID 743221; active means well fitted cell-killing curve with a large enough effect in the repeat runs, not every such curve was filed as active; further: nearly all actives have a fitted effect of over 50% in size; further: potency means the concentration at half of the fitted maximal effect). Put shortly: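 Cytotoxicity is taken from ATP luminescence (CellTiter-Glo, 30 min, room temperature) in FXR-bla HEK 293T cells previously incubated 16 h at 37 C with compound and chenodeoxycholic acid at 50 uM final.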
The target of experiment [5] is Vitamin D3 receptor (Homo sapiens) (UniProt P11473). Description: qHTS assay to identify small molecule agonists of the vitamin D receptor (VDR) signaling pathway (AID 743222; calls by dose curve; further: on the % scale 0 is the no-effect control and ±100 the full control effect). Put shortly: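 VDR-bla cells plated 4 h at 37 C, then exposed to compounds for 16 h at 37 C. Beta-lactamase reporter activity measured by fluorescence after 2 h room-temperature loading with LiveBLAzer B/G FRET substrate.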
Vitamin D3 receptor (Homo sapiens), sequence (P11473 whole entry, looked up): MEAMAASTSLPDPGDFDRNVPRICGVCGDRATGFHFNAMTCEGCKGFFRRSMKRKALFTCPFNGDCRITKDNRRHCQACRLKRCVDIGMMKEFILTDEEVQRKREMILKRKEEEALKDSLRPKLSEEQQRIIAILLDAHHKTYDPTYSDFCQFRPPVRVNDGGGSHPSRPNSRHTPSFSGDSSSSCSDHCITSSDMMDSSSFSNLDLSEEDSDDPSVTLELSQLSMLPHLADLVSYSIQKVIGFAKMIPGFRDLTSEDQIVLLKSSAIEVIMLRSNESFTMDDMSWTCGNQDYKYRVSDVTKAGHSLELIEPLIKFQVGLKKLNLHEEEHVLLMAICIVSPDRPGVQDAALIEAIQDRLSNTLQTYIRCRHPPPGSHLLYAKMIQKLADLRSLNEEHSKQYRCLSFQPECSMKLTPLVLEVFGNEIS

For experiment [6] the target is unchanged. As to the kind of experiment: qHTS assay to identify small molecule antagonists of the vitamin D receptor (VDR) signaling pathway (AID 743223; active means well fitted inhibition curve with a large enough effect in the signal ratio in the repeat runs, not every such curve was filed as active; the % refers to the signal ratio; further: on the % scale 0 is the no-effect control and ±100 the full control effect). The gist of the method: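 Quantitative HTS in VDR-bla reporter cells stimulated with 1alpha,25-dihydroxyvitamin D3, 3 nM final. Compound exposure 16 h, 37C, 5% CO2. Read-out: beta-lactamase FRET substrate fluorescence, 2 h RT.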

Experiment [7] is described as follows: qHTS assay to identify small molecule agonists of the NFkB signaling pathway - cell viability counter screen (AID 1159515; calls by dose curve; further: nearly all actives have a fitted effect of over 55% in size; further: potency means the concentration at half of the fitted maximal effect). The gist of the method:
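NFkB-bla ME-180 cells, 2,000/well, plated overnight at 37 C; compound added for 5 hr at 37 C. Viability read in the same wells as the bla reporter, by CellTiter-Glo luminescence after 30 min at room temperature.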

Experiment [8] in a line: qHTS assay to identify small molecule agonists of the endoplasmic reticulum stress response signaling pathway (AID 1159516; active means well fitted activation curve with a large enough effect in the signal ratio in the repeat runs, not every such curve was filed as active; the % refers to the signal ratio; further: on the % scale 0 is the no-effect control and ±100 the full control effect). The gist of the method: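 CellSensor ESRE-bla HeLa cells, 1,500 per well, plated overnight, then exposed to compounds for 5 hr at 37 C. Beta-lactamase reporter read with LiveBLAzer B/G FRET substrate after 2 hr at room temperature, 405 nm excitation, 460 and 530 nm emission.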

Experiment [9] is described as follows: qHTS assay to identify small molecule agonists of the endoplasmic reticulum stress response signaling pathway - cell viability counter screen (AID 1159517; calls by dose curve;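 further: HeLa cells carrying an ER stress response element beta-lactamase reporter; series mostly up to about 61 µM; on the % scale 0 is the no-effect control and ±100 the full control effect; nearly all actives have a fitted effect of over 50% in size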). Put shortly:
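Counter-screen wells were identical to the reporter wells. Cells were plated at 1,500 per well and dosed for 5 hr, then read for luminescence 30 min after CellTiter-Glo addition.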

Experiment [10] in a line: qHTS assay to identify small molecule antagonists of the retinoid-related orphan receptor gamma (ROR-gamma) signaling pathway - cell viability counter screen (AID 1159520). Further: nearly all actives have a fitted effect of over 50% in size. Further: potency means the concentration at half of the fitted maximal effect. The gist of the method: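 Tet-on ROR gamma CHO cells were given compounds for 2 hr, then doxycycline hyclate at 1 uM final, and incubated 16 hr at 37 C. Viability was measured as ATP content by CellTiter-Glo luminescence.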

Experiment [11] concerns the target Nuclear receptor ROR-gamma (Homo sapiens) (UniProt P51449). As to the kind of experiment: qHTS assay to identify small molecule antagonists of the retinoid-related orphan receptor gamma (ROR-gamma) signaling pathway (AID 1159521; further: nearly all actives have a fitted effect of over 50% in size; further: potency means the concentration at half of the fitted maximal effect). The gist of the method:
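Inducible-expression reporter assay: doxycycline (1 uM final) switched on RORγ in CHO cells bearing a ROR response element-luciferase construct, with test compounds present from 2 h beforehand. Decreased luminescence after 16 h defined antagonist activity.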

Experiment [12] in a line: qHTS assay to identify small molecule agonists of the AP-1 signaling pathway - cell viability counter screen (AID 1159525; calls by dose curve; further: nearly all actives have a fitted effect of over 55% in size; further: potency means the concentration at half of the fitted maximal effect). Put shortly:
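AP-1-bla ME-180 cells in Opti-MEM with 0.5% dialyzed FBS, compound exposure 5 h at 37 C in 15-point titration. Viability read in the same wells as ATP content by CellTiter-Glo luminescence, normalised to tetra-n-octylammonium bromide and DMSO controls.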

Experiment [13] is described as follows: qHTS assay to identify small molecule agonists of the AP-1 signaling pathway (AID 1159526; calls by dose curve; further: on the % scale 0 is the no-effect control and ±100 the full control effect).
Experiment [14] in a line: qHTS assay to identify small molecule agonists of the peroxisome proliferator-activated receptor delta (PPARd) signaling pathway - cell viability counter screen (AID 743211). Further: nearly all actives have a fitted effect of over 55% in size. Further: potency means the concentration at half of the fitted maximal effect. Put shortly:
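Tox21 library compounds, delivered in DMSO, were incubated 17 h with PPARd-bla HEK293H cells; cytotoxicity was taken from CellTiter-Glo luminescence read 30 min after reagent addition.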

A short description of experiment [15]: qHTS assay to identify small molecule agonists of the farnesoid-X-receptor (FXR) signaling pathway - cell viability counter screen (AID 743218). Further: nearly all actives have a fitted effect of over 45% in size. Further: potency means the concentration at half of the fitted maximal effect. The gist of the method:
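FXR-UAS-bla HEK 293T cells exposed to compounds for 16 h at 37C. Cytotoxicity read in the same wells by CellTiter-Glo luminescence after 30 min at room temperature, following the beta-lactamase FRET read.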

Experiment [16] in a line: qHTS assay to identify small molecule agonists of the vitamin D receptor (VDR) signaling pathway - cell viability counter screen (AID 743224). The gist of the method:
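VDR-bla cells, 4 h after plating, exposed to compounds for 16 h at 37C; viability then read in the same wells as CellTiter-Glo luminescence after 30 min at room temperature, following the bla FRET read.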

The nature of experiment [17]: qHTS assay to identify small molecule antagonists of the vitamin D receptor (VDR) signaling pathway - cell viability counter screen (AID 743225). Further: nearly all actives have a fitted effect of over 50% in size. Further: potency means the concentration at half of the fitted maximal effect. The gist of the method: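 Same-well multiplex: following 16 h treatment of HEK 293T cells carrying a UAS-driven beta-lactamase reporter with compound and agonist (3 nM final), and a 2 h FRET substrate step, CellTiter-Glo was added and luminescence read after 30 min.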

Experiment [18] addresses Retinoic acid receptor RXR-alpha (Homo sapiens) (UniProt P19793). Description: qHTS assay to identify small molecule agonists of the RXR signaling pathway (AID 1159527; calls by dose curve; further: on the % scale 0 is the no-effect control and ±100 the full control effect; nearly all actives have a fitted effect of over 35% in size). The gist of the method: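 Compounds in DMSO were added to RXR-alpha-UAS-bla HEK 293T cells kept in 2% charcoal-stripped serum, and incubated 16 hr at 37 C with 5% CO2. Reporter signal came from a 2 hr B/G FRET substrate step.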

For experiment [19], the target named is Peroxisome proliferator-activated receptor delta (Homo sapiens) (UniProt Q03181). Description: qHTS assay to identify small molecule antagonists of the peroxisome proliferator-activated receptor delta (PPARd) signaling pathway (AID 743215; active means well fitted inhibition curve with a large enough effect in the signal ratio in the repeat runs, not every such curve was filed as active; the % refers to the signal ratio). Put shortly:
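PPARd-bla HEK293H cells (UAS-bla reporter) preincubated 5 h, then given compound plus 300 nM final L165041 agonist for 17 h at 37 C. Beta-lactamase activity read by LiveBLAzer B/G FRET substrate fluorescence after 2 h at room temperature.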

For experiment [20], the target named is Bile acid receptor (Homo sapiens) (UniProt Q96RI1). As to the kind of experiment: qHTS assay to identify small molecule agonists of the farnesoid-X-receptor (FXR) signaling pathway (AID 743220; active means well fitted activation curve with a large enough effect in the signal ratio in the repeat runs, not every such curve was filed as active; the % refers to the signal ratio; further: on the % scale 0 is the no-effect control and ±100 the full control effect). Put shortly: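 Beta-lactamase reporter under UAS control in GeneBLAzer FXR HEK 293T cells (5000/well) measured with LiveBLAzer FRET substrate after 2 h at room temperature. Compound exposure lasted 16 h at 37C.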

Inconclusive results are not listed. A number with no mark means an inactive call. Calls of active or inactive are those of the source. Unless noted, the call rests on the fitted dose curve; in most records, active means well fitted curve in the direction sought with a large enough effect in the repeat runs; inconclusive means weak or mixed curves; inactive means no such curve, though single readings can be large; an effect the other way counts as inactive or inconclusive.

Retinoic acid receptor RXR-alpha (Homo sapiens), sequence (P19793 whole entry, looked up): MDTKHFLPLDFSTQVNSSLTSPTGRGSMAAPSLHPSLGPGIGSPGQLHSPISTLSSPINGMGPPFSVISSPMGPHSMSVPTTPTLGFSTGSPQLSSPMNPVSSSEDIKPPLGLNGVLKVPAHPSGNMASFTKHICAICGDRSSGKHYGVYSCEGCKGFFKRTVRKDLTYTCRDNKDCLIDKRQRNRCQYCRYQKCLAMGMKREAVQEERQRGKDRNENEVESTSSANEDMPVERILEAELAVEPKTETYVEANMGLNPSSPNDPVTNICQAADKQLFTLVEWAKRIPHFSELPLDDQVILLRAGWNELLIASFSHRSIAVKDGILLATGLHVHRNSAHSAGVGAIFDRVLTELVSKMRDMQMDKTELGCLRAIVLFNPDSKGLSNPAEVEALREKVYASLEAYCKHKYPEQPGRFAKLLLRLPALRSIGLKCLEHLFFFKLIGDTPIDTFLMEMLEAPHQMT
Peroxisome proliferator-activated receptor delta (Homo sapiens), sequence (Q03181 whole entry, looked up): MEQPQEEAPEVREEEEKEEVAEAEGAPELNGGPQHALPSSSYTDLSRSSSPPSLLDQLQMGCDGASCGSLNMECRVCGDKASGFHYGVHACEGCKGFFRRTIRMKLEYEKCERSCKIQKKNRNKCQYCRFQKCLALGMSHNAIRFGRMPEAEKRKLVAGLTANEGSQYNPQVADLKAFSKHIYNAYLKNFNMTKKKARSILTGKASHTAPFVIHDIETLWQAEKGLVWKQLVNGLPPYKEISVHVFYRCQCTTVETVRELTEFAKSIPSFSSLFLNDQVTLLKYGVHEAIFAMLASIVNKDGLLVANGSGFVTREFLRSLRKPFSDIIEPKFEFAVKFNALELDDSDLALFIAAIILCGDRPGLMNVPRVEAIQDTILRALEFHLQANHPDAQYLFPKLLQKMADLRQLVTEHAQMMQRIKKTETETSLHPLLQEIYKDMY

For the compound `COCCCCCCCCOCCC[Si](C)(O[Si](C)(C)C)O[Si](C)(C)C`, the outcome in experiment [1], in experiment [3], in [5] and in experiment [9] was inactive. Moreover, the Potency was 15.5 µM (active) in [2] and 17.2 µM (active) in experiment [11]. Besides, the Potency result in experiment [4], in experiment [6], in experiment [7], in experiment [8], in experiment [10] and in experiment [12] was “inactive” in each case. Also, the Potency result in experiment [13] is “inactive”.
Take `CCN(CCO)CCCC(C)Nc1ccnc2cc(Cl)ccc12` (configuration not stated): the activity change, negative = cytotoxicity was 9.74% [at 5.95 µM] in experiment [14], 10.2% [at 5.95 µM] in experiment [4], 1.38% [at 5.95 µM] in experiment [16] and 5.2% [at 6.95 µM] in [9]. Moreover, the viability change, negative = cytotoxic in experiment [15] was -0.758% [at 5.95 µM]; in experiment [17] it was -0.399% [at 6.95 µM]; in experiment [12], 2.23% [at 6.97 µM]. Also, the activation in experiment [5] was 9.25% [at 6.01 µM]; in [8] it was -0.628% [at 6.95 µM]; in [18] it was 7.66% [at 6.98 µM]. For the same compound, the activity change, negative = inhibition is -3.93% [at 6.95 µM] in [6] and 13.3% [at 8.39 µM] in [11]. The activity, negative = cytotoxic in experiment [7] is 7.84% [at 6.95 µM]. Besides, in experiment [10], the activity, negative = cytotoxicity was 0.752% [at 8.39 µM].
Regarding `Oc1ccc(Cc2ccccc2)cc1`, the call in experiment [1], in experiment [19], in experiment [5] and in experiment [9] was inactive. The Potency result in experiment [2], in [15], in experiment [4], in experiment [16], in experiment [7] and in experiment [8] was “inactive” throughout. The Potency result in experiment [10], in experiment [11], in experiment [12] and in experiment [18] was “inactive” throughout.
For the compound `C[C@H](CCC(=O)O)[C@H]1CC[C@H]2[C@@H]3[C@H](O)C[C@@H]4C[C@H](O)CC[C@]4(C)[C@H]3CC[C@]12C`, the Potency entry in experiment [14], in experiment [15], in experiment [4], in [16], in experiment [7] and in experiment [8] was “inactive” each time. In addition, the Potency result in experiment [10], in [11], in experiment [12] and in [13] was “inactive” in each case. The call in experiment [9] was inactive.
For `CCCCCCCC/C=C\CCCCCCCC(N)=O`, the Potency result in experiment [14], in [2], in experiment [4], in experiment [6], in [16] and in experiment [17] was “inactive” throughout. Also, the Potency entry in [7], in experiment [8], in [10], in [11], in experiment [12] and in [18] was “inactive” throughout. In addition, the call in [1], in experiment [19], in experiment [20], in experiment [5] and in experiment [9] was inactive.
Turning to `CCCCC(CC)COCCCN` (configuration not stated), the Potency entry in [14], in experiment [4], in experiment [16], in experiment [17], in [7] and in [8] was “inactive” in each case. In addition, the Potency entry in experiment [10], in [11] and in experiment [12] was “inactive” in each case. The compound was classed as inactive in experiment [1], in experiment [19], in [3] and in [9].
As for `NC(N)=NN=C(/C=C/c1ccc([N+](=O)[O-])o1)/C=C/c1ccc([N+](=O)[O-])o1`, the Potency in experiment [14] is 9.44 µM (active); in [2], 9.44 µM (active); in [15], 10.6 µM (active); in experiment [4], 23.7 µM (active); in [17], 10.7 µM (active); in experiment [7] it was 13.4 µM (active). Further, the Potency in experiment [10] is 2.11 µM (active); in [11] it was 7.5 µM (active); in [12], 21.3 µM (active). In addition, the Potency entry in [8] was “inactive”. Also, the result in experiment [9] was inactive.
Consider `O=C(O)/C=C/c1cnc[nH]1`, for which the Potency result in experiment [14], in [2], in experiment [15], in [4], in [6] and in [16] was “inactive” throughout. Also, the Potency entry in experiment [17], in experiment [7], in experiment [8], in experiment [11], in experiment [12] and in [13] was “inactive” each time. Moreover, the result in [5] and in experiment [9] was inactive.

The values are drawn from PubChem BioAssay (Tox21).
